From PubChem BioAssay AID1159580 (chemical genetic matrix, 2015)
Screen size: about 5,500 compounds; about 2,000 (36%) were called active. About 18% were inconclusive and are not listed. No stated cut-off is given here; in the data, active means normalized growth mostly below about 0.91 (no sharp cut-off); inconclusive means no clear call, values can overlap the other calls; inactive means mostly above about 0.92. The list shows a part of the results.

Experiment: chemical genetic growth profiling, strain panel (AID 1159580);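 further: tested at 20 µM; growth read once vehicle control cultures reached saturation at 30 °C; 1 = growth at the plate median or of vehicle wells; lower values mean less growth of the strain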
Details: S. cerevisiae deletion strains, growth OD
[1] = locus YCL061C, strain MRC1, active compounds read low
[2] = locus YHR030C, strain SLT2, active compounds read low
[3] = locus YHR079C, strain IRE1, active compounds read low
[4] = locus YJL095W, strain BCK1, active compounds read low
[5] = locus YJL187C, strain SWE1, active compounds read low
[6] = locus YJR066W, strain TOR1, active compounds read low
[7] = locus YLR113W, strain HOG1, active compounds read low
[8] = locus YNL183C, strain NPR1, active compounds read low
[9] = locus YOR231W, strain MKK1, active compounds read low
[10] = locus YPL256C, strain CLN2, active compounds read low
[11] = locus YDL101C, strain DUN1, active compounds read low

Measured: normalized growth

CC(=O)Nc1ccc(S(=O)(=O)Nc2onc(C)c2C)cc1
inactive: locus YAL021C, strain ccr4, active compounds read low 0.984 | locus YAL026C, strain drs2, active compounds read low 0.976 | locus YAL030W, strain snc1, active compounds read low 0.98 | locus YBL061C, strain skt5, active compounds read low 0.969 | locus YBR009C, strain hhf1, active compounds read low 0.959 | locus YBR023C, strain chs3, active compounds read low 0.97 | locus YBR171W, strain sec66, active compounds read low 0.965 | locus YBR231C, strain swc5, active compounds read low 0.981 | locus YBR279W, strain paf1, active compounds read low 0.968 | locus YCL011C, strain gbp2, active compounds read low 0.973 | locus YCL016C, strain dcc1, active compounds read low 0.969 | [1] 0.985 | locus YCL069W, strain vba3, active compounds read low 0.972 | locus YCR088W, strain abp1, active compounds read low 0.965 | locus YDL005C, strain med2, active compounds read low 0.969 | locus YDL040C, strain nat1, active compounds read low 0.969 | locus YDR001C, strain nth1, active compounds read low 0.963 | locus YDR069C, strain doa4, active compounds read low 0.962 | locus YDR137W, strain rgp1, active compounds read low 0.959 | locus YDR159W, strain sac3, active compounds read low 0.946 | locus YDR195W, strain ref2 0.948 | locus YDR297W, strain sur2, active compounds read low 0.967 | locus YDR334W, strain swr1, active compounds read low 0.975 | locus YDR335W, strain msn5, active compounds read low 0.972 | locus YDR392W, strain spt3, active compounds read low 0.929 | locus YEL003W, strain gim4, active compounds read low 0.974 | locus YEL037C, strain rad23, active compounds read low 0.971 | locus YEL061C, strain CIN8 (second series), active compounds read low 0.956 | locus YER015W, strain faa2, active compounds read low 0.986 | locus YER016W, strain bim1, active compounds read low 0.96 | locus YER111C, strain swi4, active compounds read low 0.975 | locus YER155C, strain BEM2 (second series), active compounds read low 0.971 | locus YFR010W, strain ubp6, active compounds read low 0.959 | locus YGL167C, strain pmr1, active compounds read low 0.968 | locus YGL173C, strain kem1, active compounds read low 0.969 | locus YGL227W, strain vid30, active compounds read low 0.966 | locus YGL240W, strain doc1, active compounds read low 0.981 | locus YGL253W, strain hxk2, active compounds read low 0.994 | locus YHR013C, strain ard1, active compounds read low 0.963 | locus YHR027C, strain rpn1, active compounds read low 0.989 | [2] 0.975 | [3] 0.968 | locus YHR142W, strain chs7, active compounds read low 0.965 | locus YJL092W, strain hpr5, active compounds read low 0.971 | locus YJL095W, strain BCK1 (second series), active compounds read low 0.975 | [4] 1 | locus YJL115W, strain asf1, active compounds read low 0.964 | locus YJL129C, strain trk1, active compounds read low 0.983 | locus YJL154C, strain vps35, active compounds read low 0.965 | locus YJL164C, strain tpk1, active compounds read low 0.982 | locus YJL166W, strain qcr8, active compounds read low 0.983 | [5] 0.97 | [6] 0.908 | locus YKL160W, strain elf1, active compounds read low 0.984 | locus YKR026C, strain gcn3, active compounds read low 0.967 | locus YKR091W, strain srl3, active compounds read low 0.977 | locus YLL001W, strain dnm1, active compounds read low 0.951 | locus YLL026W, active compounds read low 0.961 | locus YLL041C, strain sdh2, active compounds read low 0.978 | locus YLR027C, strain aat2, active compounds read low 0.973 | [7] 0.975 | locus YLR221C, strain rsa3, active compounds read low 0.987 | locus YLR258W, strain gsy2, active compounds read low 0.971 | locus YLR262C, strain YPT6 (second series), active compounds read low 0.98 | locus YLR320W, strain mms22, active compounds read low 0.972 | locus YLR342W, strain FKS1, active compounds read low 0.974 | locus YLR357W, strain rsc2, active compounds read low 0.951 | locus YLR370C, strain arc18, active compounds read low 0.957 | locus YLR384C, strain iki3, active compounds read low 0.962 | locus YML120C, strain ndi1, active compounds read low 0.988 | locus YMR058W, strain fet3, active compounds read low 0.971 | locus YMR125W, strain sto1, active compounds read low 0.937 | locus YMR129W, active compounds read low 0.979 | locus YMR205C, strain PFK2, active compounds read low 0.936 | locus YMR231W, strain pep5, active compounds read low 0.969 | locus YNL071W, strain lat1, active compounds read low 0.975 | [8] 0.926 | locus YNL209W, strain ssb2, active compounds read low 0.975 | locus YNL248C, strain rpa49, active compounds read low 1.02 | locus YNL322C, strain KRE1 (second series), active compounds read low 0.98 | locus YNR049C, strain mso1, active compounds read low 0.969 | locus YOR001W, strain rrp6, active compounds read low 0.985 | locus YOR070C, strain gyp1, active compounds read low 0.977 | locus YOR080W, strain dia2, active compounds read low 0.954 | locus YOR083W, strain WHI5, active compounds read low 0.997 | locus YOR106W, strain vam3, active compounds read low 0.996 | [9] 0.989 | locus YOR265W, strain rbl2, active compounds read low 0.973 | locus YOR270C, strain vph1, active compounds read low 0.922 | locus YOR290C, strain snf2, active compounds read low 0.964 | locus YPL051W, strain arl3, active compounds read low 0.985 | locus YPL078C, strain atp4, active compounds read low 0.981 | locus YPL106C, strain sse1, active compounds read low 0.97 | locus YPL240C, strain hsp82, active compounds read low 0.99 | [10] 0.955

Brc1ccc(-c2csc(-c3ccncc3)n2)cc1
active: [11] 0.888 | locus YDR052C, strain DBF4, active compounds read low 0.892 | locus YDR054C, strain cdc34, active compounds read low 0.862 | locus YDR226W, strain ADK1, active compounds read low 0.895 | locus YER133W, strain GLC7, active compounds read low 0.683 | locus YFL009W, strain cdc4, active compounds read low 0.878 | locus YGR040W, strain KSS1, active compounds read low 0.59 | locus YGR052W, strain FMP48, active compounds read low 0.41 | locus YGR092W, strain DBF2, active compounds read low 0.443 | [2] 0.312 | [4] 0.149 | [6] 0.24 | locus YKL203C, strain TOR2, active compounds read low 0.221 | [7] 0.315 | [8] 0.257 | locus YNL207W, strain RIO2, active compounds read low 0.839 | locus YOR119C, strain RIO1, active compounds read low 0.306 | [9] 0.488 | locus YPL153C, strain RAD53, active compounds read low 0.609 | locus YPL204W, strain HRR25, active compounds read low 0.64 | [10] 0.578 | strain NNK1, active compounds read low 0.875
inactive: locus YAR019C, strain CDC15, active compounds read low 0.909 | locus YBL105C, strain PKC1, active compounds read low 0.943 | locus YBR135W, strain CKS1, active compounds read low 0.904 | locus YBR136W, strain MEC1, active compounds read low 0.916 | locus YBR160W, strain CDC28, active compounds read low 0.904 | locus YDL017W, strain CDC7, active compounds read low 0.923 | locus YDL028C, strain MPS1, active compounds read low 0.92 | locus YDL108W, strain KIN28, active compounds read low 0.932 | locus YDL132W, strain cdc53, active compounds read low 0.94 | locus YDL214C, strain PRR2, active compounds read low 0.848 | locus YDR477W, strain SNF1, active compounds read low 0.705 | locus YER123W, strain YCK3, active compounds read low 0.703 | locus YFL029C, strain CAK1, active compounds read low 0.911 | locus YFR003C, strain YPI1, active compounds read low 0.942 | locus YFR019W, strain FAB1, active compounds read low 0.874 | locus YFR028C, strain CDC14, active compounds read low 0.895 | [3] 0.632 | locus YHR082C, strain KSP1, active compounds read low 0.635 | locus YHR205W, strain SCH9, active compounds read low 0.622 | locus YIL147C, strain SLN1, active compounds read low 0.919 | locus YJL128C, strain PBS2, active compounds read low 0.958 | locus YJL157C, strain FAR1, active compounds read low 0.847 | locus YJR016C, strain ILV3, active compounds read low 0.914 | locus YJR066W, strain TOR1 (second series), active compounds read low 0.797 | locus YKL048C, strain ELM1, active compounds read low 0.889 | locus YKL067W, strain YNK1, active compounds read low 0.856 | locus YKL101W, strain HSL1, active compounds read low 0.889 | locus YKL193C, strain SDS22, active compounds read low 0.891 | locus YLR133W, strain CKI1, active compounds read low 0.844 | locus YLR403W, strain SFP1, active compounds read low 0.689 | locus YML070W, strain DAK1, active compounds read low 0.77 | locus YMR001C, strain CDC5, active compounds read low 0.901 | locus YMR205C, strain PFK2 (second series), active compounds read low 0.854 | locus YMR277W, strain FCP1, active compounds read low 0.892 | locus YNL006W, strain LST8, active compounds read low 0.939 | locus YNL020C, strain ARK1, active compounds read low 0.868 | locus YNL161W, strain CBK1, active compounds read low 0.908 | locus YNL222W, strain SSU72, active compounds read low 0.938 | locus YNL307C, strain MCK1 (second series), active compounds read low 0.847 | locus YOL078W, strain AVO1, active compounds read low 0.898 | locus YOL136C, strain PFK27, active compounds read low 0.846 | locus YOR061W, strain CKA2, active compounds read low 0.925 | locus YOR329C, strain SCD5, active compounds read low 0.933 | locus YPL031C, strain PHO85, active compounds read low 0.687 | locus YPL209C, strain IPL1, active compounds read low 0.919 | locus YPR025C, strain CCL1, active compounds read low 0.92 | locus YPR106W, strain ISR1, active compounds read low 0.919 | locus YPR111W, strain DBF20, active compounds read low 0.902 | strain TSCII, active compounds read low 0.88

c1ccc(-c2csc(-c3ccncc3)n2)cc1
inactive: locus YBR229C, strain ROT2, active compounds read low 0.979 | [1] 0.944 | [11] 0.967 | locus YDR150W, strain NUM1, active compounds read low 0.934 | locus YEL061C, strain CIN8, active compounds read low 0.914 | locus YGR078C, strain PAC10, active compounds read low 0.974 | locus YGR229C, strain SMI1, active compounds read low 0.958 | locus YHR087W, strain rtc3, active compounds read low 0.981 | [5] 1.03 | locus YJR043C, strain POL32, active compounds read low 0.974 | locus YJR075W, strain HOC1, active compounds read low 0.987 | locus YLR058C, strain SHM2 (second series), active compounds read low 0.972 | locus YMR219W, strain ESC1, active compounds read low 0.971 | locus YMR263W, strain SAP30, active compounds read low 0.946 | locus YMR307W, strain GAS1, active compounds read low 0.737 | locus YNL128W, strain TEP1, active compounds read low 0.937 | locus YNL153C, strain GIM3, active compounds read low 0.964 | locus YNL322C, strain KRE1, active compounds read low 0.989 | locus YNR030W, strain Alg12, active compounds read low 0.901 | locus YPL055C, strain LGE1, active compounds read low 0.832
active: locus YAL013W, strain DEP1, active compounds read low 0.916 | [2] 0.22 | locus YKL190W, strain CNB1, active compounds read low 0.894 | locus YLR039C, strain RIC1, active compounds read low 0.371 | locus YLR085C, strain ARP6, active compounds read low 0.535 | locus YLR262C, strain YPT6, active compounds read low 0.384 | locus YML094W, strain GIM5, active compounds read low 0.814 | locus YNL298W, strain CLA4 (second series), active compounds read low 0.829 | locus YOL006C, strain TOP1, active compounds read low 0.379 | locus YPL241C, strain CIN2, active compounds read low 0.8 | locus YPR135W, strain CTF4, active compounds read low 0.515
